For 14 molecules, growth results are on record in PubChem BioAssay (NCI).

Structures are written as SMILES. About 83,000 compounds went through this panel and 20% of them were active in at least one assay; those are over-represented in the sample as a whole.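 Growth was measured after 48 h exposure to one concentration of compound in 96-well plates. Values under 10 count as active.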 Unmarked numbers belong to inactive results. The source made the active and inactive calls.

Test systems include NCI-H23 lung; NCI-H226 lung; NCI-H322M lung; HOP-62 NSCLC; NCI-H460 lung; HOP-92 NSCLC; NCI-H522 lung; A549/ATCC NSCLC; 786-0 renal; COLO 205 colon.
What all share (experiment): NCI-60 one-dose screen, 48 h (100 = growth as untreated, 0 = no growth, -100 = all killed)
What all share (details): 10 µM unless noted

As to `COc1ncc(-c2ccc3nccc(-c4ccnnc4)c3c2)cc1NS(=O)(=O)c1ccc(F)cc1F`, the growth in the assay with NCI-H23 lung was 3.23% (active); with NCI-H226 lung it was -4.7% (active); in the assay with NCI-H322M lung, -31.1% (active); in the assay on HOP-62 NSCLC, -14.1% (active); in the assay on NCI-H460 lung, 5.35% (active); in the assay with HOP-92 NSCLC, -1.41% (active). Moreover, the growth in the assay with NCI-H522 lung was -44% (active); in the assay with A549/ATCC NSCLC, -61.6% (active); in the assay on 786-0 renal it was 4.21% (active); with COLO 205 colon, -83.2% (active).

For the molecule `Cc1cc2c(-c3nc4ccccn4c3N)c(O)c(O)cc2c(O)c1-c1c(C)cc2c(-c3nc4ccccn4c3N)c(O)c(O)cc2c1O`, the growth with NCI-H23 lung is 9.67% (active); in the assay on NCI-H226 lung it was 26%; with NCI-H322M lung it was 29.3%; in the assay with HOP-62 NSCLC, 11.3%; in the assay on NCI-H460 lung it was 7% (active); with HOP-92 NSCLC it was -8.82% (active). Also, the growth with NCI-H522 lung is -3.16% (active); in the assay with A549/ATCC NSCLC, 16.4%; with 786-0 renal, 32.4%; in the assay on COLO 205 colon, -48.5% (active).

As for `Cn1ncc(Cl)c1-c1cc(C(=O)N[C@H](CN)Cc2ccc(F)c(F)c2)oc1Cl`, the growth was 11.3% with NCI-H23 lung; 11.8% in the assay with NCI-H226 lung; 18.8% in the assay on NCI-H322M lung; -49.4% (active) in the assay with HOP-62 NSCLC; 2.97% (active) in the assay on NCI-H460 lung; -58.5% (active) in the assay on HOP-92 NSCLC. The growth is -66.7% (active) with NCI-H522 lung, -53.4% (active) with A549/ATCC NSCLC, -46.7% (active) in the assay with 786-0 renal and -77.9% (active) in the assay on COLO 205 colon.

Take `Clc1nc(Cl)c2ncn(CC#CCn3cnc4c(Cl)nc(Cl)nc43)c2n1`: the growth in the assay with NCI-H23 lung is 38.6%; with NCI-H226 lung, 5.54% (active); in the assay on NCI-H322M lung, 46.6%; with HOP-62 NSCLC it was 62%; in the assay on NCI-H460 lung it was 12.5%; in the assay with HOP-92 NSCLC, -87.6% (active). For the same molecule, the growth with NCI-H522 lung was -71.2% (active); in the assay on A549/ATCC NSCLC, 8.8% (active); in the assay on 786-0 renal it was 7.75% (active); in the assay with COLO 205 colon it was -26.9% (active).

With `C=CCCCOC1[C@H](OCc2ccccc2)C(OCc2ccccc2)C(OC)O[C@@H]1CNC(=O)c1cccc(I)c1` (stereo not given in full), the growth in the assay with NCI-H23 lung was 44.2%; in the assay with NCI-H226 lung, 66.5%; in the assay on NCI-H322M lung, 70.3%; with HOP-62 NSCLC it was 77.7%; in the assay with NCI-H460 lung it was -7.83% (active); in the assay on HOP-92 NSCLC, 67.2%. In addition, the growth was 42.1% in the assay on NCI-H522 lung, 27.2% with A549/ATCC NSCLC, 39.5% with 786-0 renal and 36.9% in the assay with COLO 205 colon.

With `COC[C@@H](C)n1c(C2CCOCC2)nc2c1C1C=C(OC)C(c3c(C)noc3C)=CC1N=C2` (stereo not given in full), the growth was 48.5% in the assay with NCI-H23 lung; 65.1% in the assay with NCI-H226 lung; 40.7% in the assay on NCI-H322M lung; 51.5% in the assay on HOP-62 NSCLC; 59.4% in the assay with NCI-H460 lung; 11.1% in the assay on HOP-92 NSCLC. The growth in the assay on NCI-H522 lung is -1.23% (active); with A549/ATCC NSCLC, 42.6%; in the assay with 786-0 renal, 48.6%; in the assay on COLO 205 colon, 31.9%.

For `CCS(=O)(=O)N1CCN(c2ccc(Nc3ncc(C(N)=O)c(NC4CC4)n3)cc2)CC1`, the growth with NCI-H23 lung was 75.9%; in the assay on NCI-H226 lung, 73.1%; in the assay on NCI-H322M lung, 79.4%; with HOP-62 NSCLC, 59.3%; in the assay with NCI-H460 lung, 60.3%; with HOP-92 NSCLC it was 87.4%. Besides, the growth with NCI-H522 lung was 59.2%; in the assay on A549/ATCC NSCLC, 62.2%; in the assay on 786-0 renal it was 89%; with COLO 205 colon, 1.91% (active).

On to `CO[C@@H](C(=O)N1Cc2[nH]nc(NC(=O)c3ccc(N4CCN(C)CC4)cc3)c2C1)c1ccccc1`, for which the growth is 36.8% with NCI-H23 lung; 37.3% in the assay with NCI-H226 lung; -0.392% (active) in the assay with NCI-H322M lung; -6.89% (active) with HOP-62 NSCLC; 4.44% (active) in the assay with NCI-H460 lung; -63.8% (active) with HOP-92 NSCLC. Moreover, the growth in the assay with NCI-H522 lung was 12.6%; in the assay on A549/ATCC NSCLC it was 19.1%; with 786-0 renal it was 10.7%; with COLO 205 colon, -88.2% (active).

For `COc1ccc2c(c1)cn1c3ccc(O)cc3nc(N)c21`, the growth is 25.5% in the assay on NCI-H23 lung; 45.2% in the assay with NCI-H226 lung; 40.2% with NCI-H322M lung; 25.1% in the assay on HOP-62 NSCLC; 8.48% (active) in the assay on NCI-H460 lung; 17.2% with HOP-92 NSCLC. For the same molecule, the growth in the assay with NCI-H522 lung is 14.2%; in the assay on A549/ATCC NSCLC, 38%; in the assay with 786-0 renal, 18.5%; with COLO 205 colon, 9.91% (active).

For the molecule `CO/C=C/C(=O)c1cc2cnc3c(=N)cc(NC(=O)C(C)C)c([nH]1)c23`, the growth in the assay on NCI-H23 lung is -11.9% (active); in the assay on NCI-H226 lung, -40.3% (active); with NCI-H322M lung, -13.2% (active); with HOP-62 NSCLC it was -18.7% (active); with NCI-H460 lung, 5.42% (active); in the assay with HOP-92 NSCLC, -16% (active). Further, the growth is 23.8% with NCI-H522 lung, 19.3% in the assay with A549/ATCC NSCLC, -44.6% (active) in the assay with 786-0 renal and -33.8% (active) with COLO 205 colon.

In the case of `Nc1c2c(c(O)c3c1=C(CO)C=N3)=NCCS2`, the growth with NCI-H23 lung is -43.9% (active); with NCI-H226 lung it was -85.9% (active); in the assay on NCI-H322M lung, -96% (active); in the assay with HOP-62 NSCLC it was -79.3% (active); with NCI-H460 lung, -60.5% (active); with HOP-92 NSCLC, -71.2% (active). The growth is -46.4% (active) with NCI-H522 lung, -72% (active) in the assay on A549/ATCC NSCLC, -82.6% (active) with 786-0 renal and -72.8% (active) in the assay with COLO 205 colon.

For `CCCC(=O)OCC1OC(n2cnc3c(=S)nc(N)[nH]c32)C(OC(=O)CCC)C1OC(=O)CCC` (stereo not given), the growth in the assay with NCI-H23 lung is 28.9%; with NCI-H226 lung, 33.3%; in the assay with NCI-H322M lung, 55.5%; in the assay on HOP-62 NSCLC it was 23.1%; with NCI-H460 lung it was 34.8%; in the assay on HOP-92 NSCLC it was 11%. The growth with NCI-H522 lung was -5.66% (active); with A549/ATCC NSCLC, 92.4%; in the assay on 786-0 renal, 21.5%; in the assay with COLO 205 colon, 79.2%.

As to `COC(=O)CC[C@@H](C)[C@H]1CC[C@H]2C3CC[C@@H]4C[C@@H]5CC[C@]4(C)[C@@]3(O5)[C@H](Br)[C@@H](Br)[C@]12C` (stereo not given in full), the growth in the assay with NCI-H23 lung was 81.1%; in the assay with NCI-H226 lung, 87.1%; in the assay on NCI-H322M lung it was 104%; with HOP-62 NSCLC, 85.8%; in the assay on NCI-H460 lung it was 107%; in the assay on HOP-92 NSCLC, 93.4%. Moreover, the growth in the assay on NCI-H522 lung was 58%; with A549/ATCC NSCLC, 68.6%; in the assay on 786-0 renal, 92.5%; in the assay on COLO 205 colon, 101%.

For the molecule `Cc1oc2c(C(=O)N/N=C\c3ccc(O)cc3O)c[nH]c2c1C`, the growth with NCI-H23 lung is 40.7%; in the assay with NCI-H226 lung, 28.8%; in the assay on NCI-H322M lung it was 26.3%; in the assay with HOP-62 NSCLC, 20.9%; in the assay on NCI-H460 lung, 4.29% (active); in the assay on HOP-92 NSCLC it was 13.4%. Further, the growth in the assay with NCI-H522 lung is 16.1%; in the assay with A549/ATCC NSCLC it was 12.7%; in the assay with 786-0 renal it was 5.43% (active); in the assay on COLO 205 colon, 8.96% (active).
